Assay results reported in PubChem BioAssay AID1477 (National Center for Advancing Translational Sciences (NCATS), 2009).
In all, about 230,000 compounds went through this assay and fewer than 10 were called active. Not shown: some 3% with an inconclusive outcome. The call rests on the fitted dose curve; in most records, active means well fitted curve in the direction sought with a large enough effect; inconclusive means small, poorly fitted or top-dose-only effect, or effect the other way, or another doubt; inactive means no such curve, though single readings can be large or run the other way. A selection follows. Bridge positions count the residues as written; N and C are the ends. Peptide text beside a SMILES is read from it.
Further: % of control where 0% means no effect.

These compounds were tested against Runt-related transcription factor 1 (Homo sapiens) + Core-binding factor subunit beta (Homo sapiens) (UniProt Q01196+Q13951) (assay: qHTS Assay for Compounds Blocking the Interaction Between CBF-beta and RUNX1 for the Treatment of Acute Myeloid Leukemia). Conditions: AlphaScreen CBFb-His/RUNX1-biotin binding, biochemical; series mostly up to 59.8 µM.
Chain of Runt-related transcription factor 1 (Homo sapiens) + Core-binding factor subunit beta (Homo sapiens) (Q01196 whole entry, looked up): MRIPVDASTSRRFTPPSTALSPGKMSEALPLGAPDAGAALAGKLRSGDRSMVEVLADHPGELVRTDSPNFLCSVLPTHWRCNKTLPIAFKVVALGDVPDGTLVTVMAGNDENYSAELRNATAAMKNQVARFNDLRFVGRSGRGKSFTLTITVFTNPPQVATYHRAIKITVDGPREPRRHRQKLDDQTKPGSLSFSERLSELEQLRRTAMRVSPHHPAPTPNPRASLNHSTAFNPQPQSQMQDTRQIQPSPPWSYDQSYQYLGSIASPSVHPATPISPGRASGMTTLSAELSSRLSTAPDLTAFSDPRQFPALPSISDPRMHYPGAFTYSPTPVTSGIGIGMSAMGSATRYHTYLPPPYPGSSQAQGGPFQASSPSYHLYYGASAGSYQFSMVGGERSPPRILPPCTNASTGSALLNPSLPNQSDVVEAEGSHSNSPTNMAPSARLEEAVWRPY
Chain of Runt-related transcription factor 1 (Homo sapiens) + Core-binding factor subunit beta (Homo sapiens) (Q13951 whole entry, looked up): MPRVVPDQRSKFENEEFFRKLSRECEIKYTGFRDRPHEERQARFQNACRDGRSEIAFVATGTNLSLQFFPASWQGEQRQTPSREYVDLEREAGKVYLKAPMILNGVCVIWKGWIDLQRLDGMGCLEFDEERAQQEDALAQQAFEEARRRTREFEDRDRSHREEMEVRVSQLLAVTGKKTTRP
Text: NIH Chemical Genomics Center [NCGC]
NIH Molecular Libraries Probe Production centers Network [MLPCN]
Assay Submitter (PI): Paul Liu
Core Binding Factor (CBF) abnormalities are associated with 20-25% of all acute myeloid leukemias (AML), of which 5-10% are further sub classified as acute myelomonocytic leukemia with eosinophilia, also known as M4Eo in the FAB classification scheme. This subtype of leukemia is usually associated with chromosome 16 inversion (p13:q22). Chromosome 16 inversion results in formation of the fusion oncogene CBFB-MYH11, which encodes the fusion protein CBF-beta-SMMHC.
It has been hypothesized that the interference of CBF-beta and RUNX1 binding could have therapeutic implications for patients with CBF mediated leukemias. We developed a CBF-beta and RUNX1 binding assay in AlphaScreenTM format and optimized it for high throughput screening to search for inhibitors. The goal of this project is to screen MLPCN's compound collection (MLSMR) for identifying the inhibitors of the interaction between CBF-beta and RUNX1 proteins as research probes. If these probes work well in the animal models, the ultimate goal of this project is to development a new drug treatment for this disease.
This assay can not be used to assess how apparent inhibitors interfere with protein binding, and whether inhibitors specifically bind to either protein. Disruption of this protein-protein interaction, through any mechanism, is the intended target activity.
NCGC Assay Protocol Summary:
Step, Parameter, Description
(1) Reagent, 3 uL CBFb-His/RUNX1-biotin mix incubated together for 20 minutes at room temperature (30 nM each)
(2) Compound or control, 23 nL compound stock solution
(3) Incubation, 15 minutes at Room temperature
(4) Reagent, 1 uL 50 ng each of beads (Nickel beads and streptavidin beads)
(5) Incubation, 90 minutes at Room temperature
(6) Detection, Excitation=365 nm Emission=440 nm, Envision reader in AlphaScreenTM mode
Keywords: MLSMR, MLPCN, NIH Roadmap, qHTS, NCGC, Core binding factor, CBF, CBF-beta, Acute myeloid leukemia
For `CC[C@H](C)[C@H](NC(=O)[C@H](CCCNC(=N)N)NC(=O)[C@H](CCCNC(=N)N)NC(=O)[C@H](CC(C)C)NC(=O)[C@H](Cc1ccccc1)NC(=O)CNC(=O)CNC(=O)[C@@H](N)Cc1ccc(O)cc1)C(=O)N[C@@H](CCCNC(=N)N)C(=O)N1CCC[C@H]1C(=O)N[C@@H](CCCCN)C(=O)N[C@@H](CC(C)C)C(=O)N[C@@H](CCCCN)C(=O)N[C@@H](Cc1c[nH]c2ccccc12)C(=O)N[C@@H](CC(=O)O)C(=O)N[C@@H](CC(N)=O)C(=O)N[C@@H](CCC(N)=O)C(=O)O`, the activity, negative = inhibition was “inactive”.
For `COC(=O)c1ccccc1N=Nc1c(C)[nH][nH]c1=O`, the activity, negative = inhibition was “inactive”.
`O=C(NCc1ccccc1)C1=C[C@@H](C2CCCCC2)C[C@@H](OCc2ccc(CO)cc2)O1` was tested, and the activity, negative = inhibition was “inactive”.
For `COc1ccc(N(CC(=O)NC2CCCCC2)C(=O)CNC(=O)c2ccco2)c(OC)c1`, the activity, negative = inhibition was “inactive”.
`CSc1ccccc1N1CCN(CCCCCC(=O)NC2CCCc3ccccc32)CC1` (centres undefined) was tested, and the activity, negative = inhibition was “inactive”.
`CC1=C2[C@@H](O)[C@H]([C@@H](C)C(=O)NCCC(C)C)CC[C@@]2(C)C=CC1=O` was tested, and the activity, negative = inhibition was “inactive”.
In the case of `Cc1cccn2c(CN(C)C3CCCc4ccccc43)c(C(=O)N3CCOCC3)nc12` (centres undefined), the activity, negative = inhibition is reported as “inactive”.
`COc1ccc(-c2ccc(C3C4C=CCCC4(C)C(=O)N3Cc3ccccc3)c(F)c2)cc1OC` (centres undefined) was tested, and the activity, negative = inhibition was “inactive”.
In the case of `CCCOC(=O)c1c(NC(=O)c2cnn3c2NC(c2ccccc2)CC3C(F)(F)F)sc2c1CCCC2` (centres undefined), the activity, negative = inhibition is reported as “inactive”.
In the case of `COc1ccc(OC)c(C2C3=C(N=c4s/c(=C\c5cccc(O)c5)c(=O)n42)c2ccccc2CC3)c1` (centres undefined), the activity, negative = inhibition is reported as “inactive”.
`Cc1cc(-c2nnc(CCC(=O)NC(c3ccccc3)c3ccccc3)o2)no1` was tested, and the activity, negative = inhibition was “inactive”.
`CCCN1CCC(=O)N(C(CSc2ccc(OC)cc2)Cc2ccccc2)CC1` (centres undefined) was tested, and the activity, negative = inhibition was “inactive”.
`Cc1noc(C)c1-c1ccc2ncnc(NC(C)c3ccco3)c2c1` (centres undefined) was tested, and the activity, negative = inhibition was “inactive”.
For `O=C(CNC1CCCCC1)NCC1(c2ccccc2)CCCC1`, the activity, negative = inhibition was “inactive”.
In the case of `Nc1nc(NC(=O)/C=C/c2ccc(F)cc2)nn1-c1ccccc1`, the activity, negative = inhibition is reported as “inactive”.
With `CC(Nc1nc(N2CCOCC2)nc2ccccc12)c1ccccc1` (centres undefined) the activity, negative = inhibition was “inactive”.
For `COc1ccc(C2=Nn3c(nnc3-c3ccccc3O)SC2)cc1`, the activity, negative = inhibition was “inactive”.
In the case of `O=C(O)C1CC=CC2CCN(C3CCCCC3)C(=O)C21` (centres undefined), the activity, negative = inhibition is reported as “inactive”.
`Cc1ccc(CN(Cc2cccnc2)C(=S)Nc2cc(Cl)ccc2C)cc1` was tested, and the activity, negative = inhibition was “inactive”.
With `O=C(NCc1ccccn1)[C@]1(C(F)(F)F)C[C@H](CCc2ccccc2)CCCO1` the activity, negative = inhibition was “inactive”.
In the case of `Cc1ccc(SCC(CC(C)C)N2CCN(CCc3ccccc3)CCC2=O)cc1` (centres undefined), the activity, negative = inhibition is reported as “inactive”.
`O=C(CC1NCCc2ccccc21)Nc1cccc(Cl)c1` (centres undefined) was tested, and the activity, negative = inhibition was “inactive”.
In the case of `CCOC(=O)c1ccccc1N1C(=O)C2Sc3[nH]c(=O)sc3C(/C=C/c3ccccc3)C2C1=O` (centres undefined), the activity, negative = inhibition is reported as “inactive”.
`CCOC(=O)c1cc2c(=O)[nH]c(C(Cl)(Cl)Cl)nc2o1` was tested, and the activity, negative = inhibition was “inactive”.
In the case of `C[C@@H](O)[C@@H]1NC(=O)[C@H](CCCCN)NC(=O)[C@H](Cc2c[nH]c3ccccc23)NC(=O)[C@H](Cc2ccccc2)NC(=O)[C@H](Cc2ccccc2)NC(=O)[C@H](CC(N)=O)NC(=O)[C@H](CCCCN)NC(=O)[C@@H](NC(=O)[C@@H]2CCCN2)CSSC[C@@H](C(=O)N[C@@H](CCCCN)C(=O)O)NC(=O)[C@H](CO)NC(=O)[C@H](CO)NC(=O)[C@H](Cc2ccccc2)NC1=O` (H-PCKNFFWKTFSSCK-OH; disulfide 2-13), the activity, negative = inhibition is reported as “inactive”.
For `O=C1C2C(c3ccccc3)CC=CC2C(c2ccoc2)N1Cc1ccccc1` (centres undefined), the activity, negative = inhibition was “inactive”.
In the case of `COCCCn1c(SCc2cccc(OC)c2)nc2cc(OC)c(OC)cc2c1=N`, the activity, negative = inhibition is reported as “inactive”.
In the case of `C=C1/C(=C\C=C2\CCCC3(C)C2CCC3C(C)/C=C/C(O)C2CC2)CC(O)CC1O` (centres undefined), the activity, negative = inhibition is reported as “inactive”.
`CCOC(=O)C(C)Oc1cccc2c(=O)n(CC(=O)NCCc3ccc(OC)c(OC)c3)ccc12` (centres undefined) was tested, and the activity, negative = inhibition was 2.24% [at 2.36 µM] (inactive).
With `COc1ccc(C(=O)C2CCCN(Cc3cccn3-c3ccccn3)C2)c(C)c1` (centres undefined) the activity, negative = inhibition was “inactive”.
For `ONC(=Nc1ccc(Cl)cc1)c1ccccc1Cl`, the activity, negative = inhibition was “inactive”.
For `COc1cc(CN2CCN(Cc3ccc(C)cc3)CC2)c([N+](=O)[O-])cc1OC`, the activity, negative = inhibition was “inactive”.
`C=C/C1=C/Cc2ccccc2[C@H](C[N+](=O)[O-])C(C(=O)OC)(C(=O)OC)C1` was tested, and the activity, negative = inhibition was “inactive”.
With `COC(=O)c1c(NC(=O)CN2C(=O)NC(CCc3ccccc3)C2=O)sc2c1CCCCC2` (centres undefined) the activity, negative = inhibition was “inactive”.
For `CC(C)(C)NCCCOc1ccc(Cl)cc1C(C)(C)C`, the activity, negative = inhibition was “inactive”.
In the case of `CCCNC(=O)OC[C@H]1O[C@H](CCO/N=C/[C@@H](NS(=O)(=O)c2ccc(C)cc2)[C@H](C)/C=C/CC(=O)OC)C=C[C@@H]1Oc1ccc(OC)cc1`, the activity, negative = inhibition is reported as -0.295% [at 2.36 µM] (inactive).
For `C/C=C/c1ccc(OCCCCN2CCC(C)CC2)c(OC)c1`, the activity, negative = inhibition was “inactive”.
For `Cc1cccc(N2CCC(NCc3c(C(=O)N4CCCCC4)nc4c(C)cccn34)CC2)c1`, the activity, negative = inhibition was “inactive”.
With `CC1(C)CC(CNCCC(c2ccc(F)cc2)c2ccco2)CCO1` (centres undefined) the activity, negative = inhibition was “inactive”.
For `Fc1ccc(Cl)cc1-c1nc(Nc2ccncc2)c2nccnc2n1`, the activity, negative = inhibition was “inactive”.
With `CCOc1ccc2sc(NS(=O)(=O)c3ccc(N)cc3)nc2c1` the activity, negative = inhibition was “inactive”.
`CCc1ccc(CN(C)C(=O)CCc2nnc(-c3ccc(-c4ccccc4)cc3)o2)nc1` was tested, and the activity, negative = inhibition was “inactive”.
With `CCOC(=O)C1(CCOc2ccccc2)CCN(C(=O)c2cncs2)CC1` the activity, negative = inhibition was “inactive”.
For `COc1ccc(C(CC(=O)N2CCN(c3ccccc3)CC2)c2c(O)cc(OC)cc2OC)cc1` (centres undefined), the activity, negative = inhibition was “inactive”.
